# In the supplement of paper PMC9694430:
# Experiments:
# Test in all cases: thermal shift delta Tm vs DMSO control; higher = stronger stabilization (binding)
# Details in all cases: 12.5 µM; protein concentration 2 µM
# [1] = test system: LOC_OS01G01410-cb001
# Method in brief: (§1)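 Purified, E. coli-expressed rice kinase domain constructs were tested by differential scanning fluorimetry in 96-well plates: 19.5 μl of 2 μM kinase in 100 mM potassium phosphate pH 7.5, 150 mM NaCl, 10% glycerol, 5 × SYPRO Orange, plus compound in DMSO. Fluorescence was read from 25°C to 95°C at 0.05°C/s. Melting temperatures came from Boltzmann fits, and the shift is the triplicate mean relative to protein with DMSO alone.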
# [2] = test system: LOC_OS01G02750-cb003
# Method in brief: as §1
# [3] = test system: LOC_OS01G10900-cb004
# Method in brief: as §1
# [4] = test system: LOC_OS01G13800-cb001
# Method in brief: as §1
# [5] = test system: LOC_OS01G14860-cb001
# Method in brief: as §1
# [6] = test system: LOC_OS01G21960-cb002
# Method in brief: as §1
# [7] = test system: LOC_OS01G39600-cb002
# Method in brief: as §1
# [8] = test system: LOC_OS01G48390-cb002
# Method in brief: as §1
# [9] = test system: LOC_OS01G51400-cb002
# Method in brief: as §1
# [10] = test system: T1, LOC_OS01G52050-cb004
# T1 sequence (whole entry): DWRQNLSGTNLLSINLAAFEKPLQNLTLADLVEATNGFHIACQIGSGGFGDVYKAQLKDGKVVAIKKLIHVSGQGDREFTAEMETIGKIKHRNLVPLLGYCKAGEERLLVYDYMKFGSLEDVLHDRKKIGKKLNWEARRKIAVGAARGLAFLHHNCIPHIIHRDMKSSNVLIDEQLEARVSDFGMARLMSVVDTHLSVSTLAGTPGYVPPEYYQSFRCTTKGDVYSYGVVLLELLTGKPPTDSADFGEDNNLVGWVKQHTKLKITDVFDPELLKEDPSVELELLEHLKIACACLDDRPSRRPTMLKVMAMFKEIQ
# Method in brief: as §1
SMILES,thermal shift delta Tm [1] [°C],thermal shift delta Tm [2] [°C],thermal shift delta Tm [3] [°C],thermal shift delta Tm [4] [°C],thermal shift delta Tm [5] [°C],thermal shift delta Tm [6] [°C],thermal shift delta Tm [7] [°C],thermal shift delta Tm [8] [°C],thermal shift delta Tm [9] [°C],thermal shift delta Tm [10] [°C]
C=CC(=O)N1CCC(Oc2cc3c(Nc4ccc(Cl)c(Cl)c4F)ncnc3cc2OC)CC1 [Poziotinib (HM781-36B)],0.75,0.07,0.6,-0.34,0.65,0.36,1.56,0.49,-0.16,1.24
O=C(/C=C/c1ccc(O)c(O)c1)c1ccc(O)cc1O [Butein],3.34,6.05,1.41,1.88,4.26,3.26,4.11,1.83,2.14,9.01
Cn1ncc(Cl)c1-c1cc(C(=O)N[C@H](CN)Cc2cccc(F)c2)sc1Cl,0.78,2.36,0.19,-0.25,0.67,0.59,-0.1,0.28,0.18,0.5
Cc1[nH]nc2ccc(-c3cncc(OC[C@@H](N)Cc4ccccc4)c3)cc12,0.54,2.26,0.37,0.21,4.96,3.58,-0.73,1.02,0.06,2.3
C=CC(=O)Nc1ccc(CN2C(=O)N(c3cc(OC)cc(OC)c3)Cc3cnc(Nc4ccc(N5CCN(C)CC5)cc4)nc32)cc1,1.43,1.19,4.79,0.56,0.97,1.74,-0.73,4.57,0.02,0.08
Cc1cc(Nc2cc(N)ncn2)c(=O)n2c1C(=O)NC21CCCCC1,0.09,0.56,3.66,-0.03,1.91,0.49,-0.58,-0.04,0.24,-0.14
N#CC[C@H](C1CCCC1)n1cc(-c2ncnc3[nH]ccc23)cn1,0.74,1.15,0.65,-0.01,1.62,1.47,0.6,0.4,-0.02,0.98
Oc1cc(CNC(=S)/C=C/c2cc(O)c(O)c(Br)c2)cc(O)c1O,4.72,1.04,-0.23,4.09,2.93,5.85,0.87,0.74,1.58,1.78
Cc1nc(Nc2cnn(C3CCNCC3)c2)nc2c1N(C)C(=O)c1cc3ccccc3cc1N2C,0.36,0.48,-0.09,0.39,-0.18,0.66,-1.52,0.62,0.18,0.38
Cn1cnc2c(F)c(Nc3ccc(Br)cc3Cl)c(C(=O)NOCCO)cc21 [Selumetinib (AZD6244)],0.81,-0.16,0.43,0.45,0.22,0.07,0.25,1.04,0.36,0.08
CCN(CC)CCCCNc1ncc2cc(-c3cc(OC)cc(OC)c3)c(NC(=O)NC(C)(C)C)nc2n1,0.27,1.32,0.9,0.29,0.28,0.43,-0.12,1.3,0.23,0.11
CN1CCN(c2ccc(-c3ccncc3-c3cc(F)c(O)c(F)c3)cc2)CC1,0.42,0.81,-0.45,0.02,0.46,0.1,-0.43,-0.15,0.11,0.14
CCN(CC)CCNC(=O)c1c(C)[nH]c(/C=C2\C(=O)Nc3ccc(F)cc32)c1C [Sunitinib],3.95,1.72,0.25,-0.3,1.43,2.21,2.9,1.72,0.22,7.91
CCN1CCN(Cc2ccc(-c3cc4c(N[C@H](C)c5ccccc5)ncnc4[nH]3)cc2)CC1,3.01,0.66,3.11,0.28,0.24,0.28,2.27,0.54,0.24,0.44
Cc1c(C(=O)Nc2ccc(Oc3ccnc4[nH]cc(-c5ccccc5)c34)c(F)c2)c(=O)n(-c2ccc(F)cc2)n1C,0.66,2.79,1.91,0.84,0.67,1.55,2.37,1.72,0.78,2.8
N#CC(=C(/N)Sc1ccccc1N)/C(C#N)=C(\N)Sc1ccccc1N,1.35,1.84,-0.2,0.46,0.53,0.18,1.48,0.24,0.39,2.41
CCOc1cc2ncc(C#N)c(Nc3ccc(OCc4ccccn4)c(Cl)c3)c2cc1NC(=O)/C=C/CN(C)C [Neratinib (HKI-272)],1.9,1.42,1,0.47,6.67,0.71,5.12,0.77,0.27,2.11
COc1ccc(S(=O)(=O)N(CCO)c2ccccc2CN(C)C/C=C/c2ccc(Cl)cc2)cc1 [KN-93 Phosphate],0.65,0.92,0.7,-0.08,0.51,0.96,-0.38,0.66,0.28,0.47
Nc1cccc(S(=O)(=O)N2CCCN(S(=O)(=O)c3ccc4c(c3)OCCO4)CC2)c1,0.49,1.98,0.15,0.22,0.23,0.8,-0.77,3.24,0.46,0.19
CCCCCCCCCCCCCCCCn1cc[n+](Cc2ccccc2)c1C,-2.01,-7.84,-4.55,-6.34,-18.6,-3.32,-5.39,-5.85,-9.26,-3.57
